KB-3-1 cytotox: KB-3-1 parental cell cytotoxicity; Potency, µM (doses to about 46.1 µM), usual class: cytotoxic; KB-3-1 viability, CellTiter-Glo ATP luminescence, 72 h; hit rate 1.4% among 400,000; further: potency means the concentration at half of the fitted maximal effect; nearly all actives have a fitted effect of over 60% in size
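Using CellTiter-Glo luminescence, growth of non-resistant KB-3-1 adenocarcinoma cells is assessed 72 h after pin-tool compound addition at 37 °C. Normalized responses across the concentration series yield fitted curves.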
KB-V1 cytotox: kills drug-selected multidrug resistant KB-V1 cells; KB-V1 MDR cells viability, CellTiter-Glo, 72 h; Potency, µM (highest dose often 46.1 µM), usual class: cytotoxic; hit rate 3.4% among 400,000; further: potency means the concentration at half of the fitted maximal effect; nearly all actives have a fitted effect of over 60% in size
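Readout: CellTiter-Glo luminescence, 10 min after addition. Cells: KB-V1 MDR subline, 72 h at 37 degrees C with compound. Analysis: corrected, normalized data fitted to concentration-effect curves.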
HT1080-NT tox: kills 2HG-producing HT-1080-NT fibrosarcoma cells | AID 686970 | HT-1080-NT fibrosarcoma viability, CellTiter-Glo ATP luminescence, 48 h | Potency, µM (titrated, usually from 46.1 µM), for inactives: at the highest dose activity, negative = less viability, actives largely listed as cytotoxic | hit rate 1.6% among 360,000;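 further: NT is the 2HG producing partner of a matched IDH1 knockdown line; potency means the concentration at half of the fitted maximal effect; 0% = DMSO-treated cells and -100% = media-only wells without cells; nearly all actives have a fitted effect of over 55% in size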
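750 cells/well, RPMI + 5% FBS; 2 h settle, compound pin-transfer, 48 h at 37 degrees C. CellTiter-Glo 10 min RT, luminescence. Normalized to DMSO and media-only wells.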
HT1080 IDH1KD tx: kills HT-1080 cells with IDH1 knockdown; HT-1080 IDH1 knockdown viability, ATP luminescence, 48 h; Potency, µM (series often up to 46.1 µM), for the others: at the highest dose activity, negative = toxicity, usual class: cytotoxic; hit rate 2% among 360,000;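 further: potency means the concentration at half of the fitted maximal effect; 0% = DMSO wells and -100% = cell-free medium wells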
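Knockdown cells (IDH1KD HT-1080) received compounds 2 h after plating at 750 cells/well and were kept 48 h at 37 °C in 5% FBS RPMI. A CellTiter-Glo luminescence read gave % activity for curve fitting.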
IL1B secr inh: inhibitors of inflammasome signaling (IL-1 beta secretion). THP-1 LPS/ATP IL-1B secretion, AlphaLISA, 16 h; active compounds read low. activity change, % at 57.5 µM. hit rate 4.7% among 360,000; in the data active means activity change below about -50%; inconclusive means mostly about -30% to -49%
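THP-1 cells pretreated 1 hr with compounds (up to 57.5 uM final), then stimulated with LPS (250 ng/mL final) plus ATP (1.25 mM final); secreted IL-1B measured by AlphaLISA after 16 hr, decreased signal indicating inhibition.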
Starred values were filed as active, the others as inactive; i = inactive; ? = inconclusive; . = not tested or not shown; [ ] = dose if it differs, or a comment. Most compounds without a hit are left out; they make up all but 8.8% or so of the library. Unless noted, the call rests on the fitted dose curve; in most records, active means well fitted curve in the direction sought with a large enough effect; inconclusive means small, poorly fitted or top-dose-only effect, or another doubt; inactive means no such curve, though single readings can be large; an effect the other way counts as inactive or inconclusive. Unless noted, on the % scale 0 is the no-effect control and ±100 the full control effect.

SMILES	KB-3-1 cytotox	KB-V1 cytotox	HT1080-NT tox	HT1080 IDH1KD tx	IL1B secr inh
Cc1[nH]c2ccccc2c1C(=O)/C=C/c1ccccc1	?	i	?	?	-96*
COc1cc(C(=O)OCCCc2cc3ccccc3c(=O)o2)cc(OC)c1OC	i	i	3%	1%	0
CS(=O)(=O)N1N=C(c2cccs2)CC1c1ccc(Cl)o1 (stereo not drawn)	i	i	3%	-2%	-21
O=C(c1ccc(NS(=O)(=O)c2ccc(F)cc2)cc1)N1CCN(c2ccccc2O)CC1	i	?	-12%	-5%	0
Cc1ccc(-c2nnc(SCC(=O)NCc3ccccc3)o2)cc1	i	i	.	.	.
CCCNC(=O)c1c(NC(=O)c2ccccc2F)sc2c1CCCCC2	i	i	.	.	.
CCCCCCCCN1[C@@H](CC(=O)O)c2ccc(C(F)(F)F)cc2S1(=O)=O	i	i	-10%	-3%	2
COc1ccc(/C=C/C(=O)Nc2ccccc2)cc1OC	i	i	?	13%	?
O=C(COc1cccc2ccccc12)N/N=C/c1ccccc1OCc1ccc(C(=O)O)cc1	i	i	0%	-8%	?
CCN(CC)S(=O)(=O)c1ccc(NC(=O)c2ccc(CN3CCOCC3)cc2)cc1	3.3µM*	?	?	-18%	-2
COc1ccccc1C(=O)Nc1ccnn1C1CCN(C(=O)c2ccoc2C)CC1	i	i	12%	12%	-10
CC(C)CNC(=O)c1cccc(NC(=O)Cc2ccc(Cl)cc2)c1	?	5.8µM*	2%	-9%	-3
Cc1cc(C)c(CSc2ncnc3nc[nH]c23)c(C)c1	i	i	-2%	-2%	-2
COc1ccc(CCNC(=O)CSc2nnc(-c3ccc(F)cc3)c3ccccc23)cc1OC	i	7.3µM*	-3%	-1%	0
COc1ccccc1C(=O)Nc1nc2ccccc2s1	?	?	26µM*	21µM*	-1
O=C(CN1c2cccc3cccc(c23)S1(=O)=O)Nc1ccc(F)c(F)c1F	i	i	-23%	-15%	-14
CCCCn1c(SCC(N)=O)nc2sc3c(c2c1=O)CCC3	i	i	0%	0%	?
CC1CN(S(=O)(=O)c2cc(C(=O)N(C)Cc3cccs3)ccc2Cl)CC(C)O1 (stereo not drawn)	i	10µM*	0%	2%	32
COC(=O)[C@]12CCCCC=C1N(CCc1ccc(OC)c(OC)c1)C(=O)[C@H](CC(=O)NCCc1ccccc1OC)C2	i	16µM*	-2%	-13%	?
CCc1ccc(NC(=O)CSc2nnc(-c3n[nH]c4ccccc34)n2-c2ccccc2)cc1	i	i	-22%	-12%	4
O=C(CCNC(=O)c1ccc(Cl)cc1)NC1CCCCCC1	.	.	-13%	-1%	-6
CN(C)C(CNC(C(=O)Nc1ccc([N+](=O)[O-])cc1Br)c1ccccc1)c1ccccc1 (stereo not drawn)	i	i	23µM*	23µM*	-73*
Cc1ccc(C)c(C(=O)CN2C(=O)c3ccccc3C2=O)c1	i	i	7%	10%	-12
CCOC(=O)C(C(=O)Nc1ccccc1)C1CCCCC1 (stereo not drawn)	i	i	-14%	-10%	-21
Cn1c(=O)c2c(nc(NCc3ccccc3)n2Cc2ccc(Cl)c(Cl)c2)n(C)c1=O	?	18µM*	.	.	.
SMILES	KB-3-1 cytotox	KB-V1 cytotox	HT1080-NT tox	HT1080 IDH1KD tx	IL1B secr inh
COc1ccc2sc(NC(=O)NC(=O)c3c(Cl)cccc3Cl)nc2c1	i	i	-3%	-11%	-88*
COCC(C)NC(=O)c1noc2c1CCc1cc(OC)ccc1-2 (stereo not drawn)	i	16µM*	6%	1%	?
COc1ccc(Cn2c(C(=O)O)c(CNCc3ccc(C)o3)c3ccc(OC)cc32)cc1	8.2µM*	i	.	.	.
CC(OC(=O)c1cccc(N(C)C)c1)C(=O)N1CCc2ccccc2C1 (stereo not drawn)	i	8.2µM*	6%	13%	5
OC1(c2ccc(Cl)cc2)CCN(Cc2cn[nH]c2-c2ccccc2)CC1	i	i	?	?	-53*
COc1ccc(C2NCCc3cc(OC)c(OC)cc32)cc1OC (stereo not drawn)	i	i	-15%	-8%	-3
O=C(Nc1ccc(C(=O)N2CCOCC2)cc1)c1ccccc1	i	i	4%	1%	3
CN1CCc2nc3ccc(Cl)cc3c(-c3ccccc3Cl)c2C1	i	i	-23%	-20%	-56*
N#Cc1c(N)nc2c(c1-c1ccccc1)CCC2	?	10µM*	0%	3%	11
CCCOc1ccc(C(=O)Nc2ccc(-c3cc4ccccc4oc3=O)c(C)c2)cc1	10µM*	?	.	.	.
CCOC(=O)c1sc(NC(=O)Nc2ccc(Cl)cc2)cc1C	?	?	?	?	-103*
CCOc1ccc(C(C)NC(=O)C2CCN(S(=O)(=O)c3ccc(OC)cc3)CC2)cc1OCC (stereo not drawn)	i	21µM*	1%	1%	-13
CN(C)c1ccc(/C=C/c2c3ccccc3cc[n+]2[O-])cc1	i	i	.	.	.
O=C(C[C@H]1C/C=C\C[C@H](NC(=O)OCC2c3ccccc3-c3ccccc32)C(=O)OC[C@@H]2CCCN2C1=O)NCCO	i	i	-1%	-5%	15
CC(=O)Nc1cc(OC(C)=O)c2nonc2c1OC(C)=O	?	i	6.3µM*	3.5µM*	5
COc1ccc(C2OC(=O)CC2C(=O)NC2CCCCCC2)cc1OC (stereo not drawn)	i	13µM*	2%	?	-18
COc1cccc(/C=N/Nc2ncnc(Cl)c2N)c1O	?	?	8.2µM*	4.1µM*	14
CCC(=O)NC1=C(Cl)C(=O)C(NC(=O)CC)=C(Cl)C1=O	i	i	?	18µM*	-86*
Cc1ccc(NC(=S)N(CCN2CCCCC2)Cc2ccco2)cc1Cl	i	?	?	?	-98*
CCc1cccc(OCCOC(=O)CNS(=O)(=O)c2ccc(NC(C)=O)cc2)c1	i	i	0%	-14%	-1
COc1ccc(Nc2ncnc3scc(-c4ccc(OC)cc4)c23)cc1	4.1µM*	3.3µM*	?	?	0
CCn1c(NCc2ccccc2NS(=O)(=O)c2ccc(C)cc2)nc2ccccc21	?	?	-25%	-30%	-13
COc1ccc(-n2c(-c3ccccc3)c[n+]3c2CCC3)cc1	4.1µM*	i	?	-27%	?

Bioassay records deposited in PubChem by National Center for Advancing Translational Sciences (NCATS).
